Experimental findings from PubChem BioAssay (Tox21) are described below.

Test [1] in a line: qHTS RealTime-Glo MT Cell Viability Assay in HEK293 cells - 0 hour (AID 1224880). Further: top concentration of the series differs between compounds; nearly all actives have a fitted effect of over 45% in size. Summed up: (§1)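 Tox21 screen in HEK293 using RealTime-Glo MT chemistry, with cells and reagent co-dispensed. Luminescence proportional to viable cell number was captured at intervals during 40 h compound exposure at 37 C.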
Background: In qHTS, concentration-response curves come from the screen itself.

Test [2] is described as follows: A CellTox Green Cytotoxicity Assay to monitor cytotoxicity in HEK293 cells - 32 hour (AID 1224881). Further: nearly all actives have a fitted effect of over 40% in size. The procedure, abridged:
(§2)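 Seeding of HEK293 cells together with cytotoxicity dye preceded a 5 h incubation at 37 C/5% CO2. Test compounds in DMSO were then added and fluorescence monitored across 40 h.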

Test [3] can be described thus: A CellTox Green Cytotoxicity Assay to monitor cytotoxicity in HepG2 cells - 0 hour (AID 1224882). Further: nearly all actives have a fitted effect of over 35% in size. Summed up: (§3)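 Nonlytic assay: viable cells exclude the dye, so fluorescence scales with cell death. HepG2 at 600 cells/well, compounds added after 5 h, signal read across 40 h.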
Test [4] in a line: A CellTox Green Cytotoxicity Assay to monitor cytotoxicity in HepG2 cells - 32 hour (AID 1224883). Further: nearly all actives have a fitted effect of over 50% in size. The procedure, abridged: as §3
The nature of test [5]: A CellTox Green Cytotoxicity Assay to monitor cytotoxicity in HEK293 cells - 8 hour (AID 1224884). Further: nearly all actives have a fitted effect of over 35% in size. The procedure, abridged:
as §2

The nature of test [6]: qHTS RealTime-Glo MT Cell Viability Assay in HepG2 cells - 16 hour (AID 1224885). Further: nearly all actives have a fitted effect of over 50% in size. The procedure, abridged:
(§4)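 Cell number in HepG2 cultures estimated from NanoLuc luminescence generated by metabolic reduction of a prosubstrate by living cells. The homogeneous, nonlytic format allowed repeated reads at 0, 8, 16, 24, 32 and 40 h of compound exposure.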

Test [7] can be described thus: qHTS RealTime-Glo MT Cell Viability Assay in HEK293 cells - 24 hour (AID 1224886). Further: top concentration of the series differs between compounds; nearly all actives have a fitted effect of over 50% in size. The procedure, abridged: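 Homogeneous bioluminescent viability format in HEK293 cells (600 cells/well). Following 5 h at 37 C/5% CO2, 23 nL compound was pintooled; the signal was measured repeatedly during 40 h incubation.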
Test [8] in a line: qHTS RealTime-Glo MT Cell Viability Assay in HEK293 cells - 8 hour (AID 1224887). Further: top concentration of the series differs between compounds; nearly all actives have a fitted effect of over 50% in size. Summed up:
as §1

Test [9] can be described thus: A CellTox Green Cytotoxicity Assay to monitor cytotoxicity in HEK293 cells - 16 hour (AID 1224888). Further: nearly all actives have a fitted effect of over 35% in size. The procedure, abridged: as §2
Test [10] is described as follows: qHTS RealTime-Glo MT Cell Viability Assay in HepG2 cells - 0 hour (AID 1224889). Further: nearly all actives have a fitted effect of over 50% in size. The procedure, abridged:
as §4

Test [11] can be described thus: A CellTox Green Cytotoxicity Assay to monitor cytotoxicity in HepG2 cells - 8 hour (AID 1224890). Further: nearly all actives have a fitted effect of over 45% in size. The procedure, abridged: as §3
Test [12] in a line: qHTS assay to identify small molecule antagonists of the estrogen receptor alpha (ER-alpha) signaling pathway using the BG1 cell line in the presence of 0.1 nM 17-beta-estradiol - cell viability counter screen (AID 1259241). Further: nearly all actives have a fitted effect of over 40% in size. The procedure, abridged:
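VM7Luc4E2 cells (endogenous full-length ER-alpha, 4xERE-luciferase), cultured 5 days in charcoal-stripped serum, exposed to compounds with 0.1 nM 17beta-estradiol (final) for 22 hr at 37C. Viability read in same wells as live-cell protease fluorescence after 30 min.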

Test [13] can be described thus: qHTS assay to identify small molecule antagonists of the androgen receptor (AR) signaling pathway using the MDA cell line in the presence of 0.5 nM R1881 - cell viability counter screen (AID 1259242). Further: nearly all actives have a fitted effect of over 45% in size. Summed up: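 R1881 at 0.5 nM final stimulated MDA-kb2 cells during 16 hr compound treatment at 37C. Cytotoxicity read: CellTiter-Fluor fluorescence after 30 min.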
Test [14] deals with Estrogen receptor (Homo sapiens) (UniProt P03372). Kind of test: qHTS assay to identify small molecule antagonists of the estrogen receptor alpha (ER-alpha) signaling pathway using the BG1 cell line in the presence of 0.1 nM 17-beta-estradiol (AID 1259244). Further: nearly all actives have a fitted effect of over 50% in size. The procedure, abridged: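 VM7Luc4E2; 4xERE-luciferase; 0.1 nM E2 final; 22 h co-incubation, 37C; ONE-Glo luminescence after 30 min at room temperature.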

Test [15] can be described thus: qHTS assay to identify small molecule phospholipidosis (PLD) inducers (AID 1259344; active means well fitted curve in the direction sought with a large enough effect; an effect the other way counts as inactive or inconclusive). The procedure, abridged: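 Quantitative HTS in HepG2: compound plus LipidTOX Red dye for 24 h, paraformaldehyde fixation with Hoechst 33342, widefield high-content imaging; amiodarone as positive and DMSO as negative control.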
Test [16] in a line: qHTS assay to identify small molecule HDAC inhibitors (AID 1259364). Further: potency means the concentration at half of the fitted maximal effect.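 Further: wild-type HCT-116 cells with endogenous class I/II HDAC activity; nearly all actives have a fitted effect of over 45% in size.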 Summed up: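 Relative class I and II HDAC activity is taken from the luminogenic signal in HCT-116 cells, with compound exposure 2 hr and reagent development 30 min at room temperature.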
The nature of test [17]: qHTS assay to identify small molecule HDAC inhibitors - cell viability counter screen (AID 1259365). The procedure, abridged: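 Wild-type HCT-116 cells, 1,500/well, cultured overnight, then compound-treated 2 h at 37 C. Viability measured as ATP luminescence with CellTiter-Glo after 30 min at room temperature.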
Test [18] is described as follows: qHTS assay to identify small molecule antagonists of the sonic hedgehog signaling (Shh) pathway - cell viability counter screen (AID 1259367). Further: nearly all actives have a fitted effect of over 55% in size. The procedure, abridged: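 Seed 3T3 Gli1-Luc cells at 2,000 per well; incubate 4 hr; add compound in DMSO, then conditioned medium; incubate at 37C with 5% CO2; add CellTiter-Fluor after 23 hr; read fluorescence 1 hr later.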

Test [19] can be described thus: qHTS assay to identify small molecule agonists of the sonic hedgehog signaling (Shh) pathway - cell viability counter screen (AID 1259366). Further: nearly all actives have a fitted effect of over 50% in size. The procedure, abridged:
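NIH/3T3-derived Gli1-Luc reporter cells, 2,000 per well, received compound after 4 h and were treated about 23 h at 37C. Viability measured in the same wells by CellTiter-Fluor fluorescence after 1 h.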

For test [20], the target named is Androgen receptor (Homo sapiens) (UniProt P10275). Kind of test: qHTS assay to identify small molecule antagonists of the androgen receptor (AR) signaling pathway using the MDA cell line in the presence of 0.5 nM R1881 (AID 1259243). Further: nearly all actives have a fitted effect of over 50% in size. The procedure, abridged:
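We exposed MDA-kb2 cells to compounds under 0.5 nM R1881 stimulation for 16 hr at 37C and quantified MMTV-driven luciferase by luminescence.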

A number with no mark means an inactive call. Records with an inconclusive call do not appear. Calls of active or inactive are those of the source. Unless noted, the call rests on the fitted dose curve; in most records, active means well fitted curve in the direction sought with a large enough effect in the repeat runs; inconclusive means weak or mixed curves; inactive means no such curve, though single readings can be large; an effect the other way counts as inactive or inconclusive.

Chain of Estrogen receptor (Homo sapiens) (P03372 whole entry, looked up): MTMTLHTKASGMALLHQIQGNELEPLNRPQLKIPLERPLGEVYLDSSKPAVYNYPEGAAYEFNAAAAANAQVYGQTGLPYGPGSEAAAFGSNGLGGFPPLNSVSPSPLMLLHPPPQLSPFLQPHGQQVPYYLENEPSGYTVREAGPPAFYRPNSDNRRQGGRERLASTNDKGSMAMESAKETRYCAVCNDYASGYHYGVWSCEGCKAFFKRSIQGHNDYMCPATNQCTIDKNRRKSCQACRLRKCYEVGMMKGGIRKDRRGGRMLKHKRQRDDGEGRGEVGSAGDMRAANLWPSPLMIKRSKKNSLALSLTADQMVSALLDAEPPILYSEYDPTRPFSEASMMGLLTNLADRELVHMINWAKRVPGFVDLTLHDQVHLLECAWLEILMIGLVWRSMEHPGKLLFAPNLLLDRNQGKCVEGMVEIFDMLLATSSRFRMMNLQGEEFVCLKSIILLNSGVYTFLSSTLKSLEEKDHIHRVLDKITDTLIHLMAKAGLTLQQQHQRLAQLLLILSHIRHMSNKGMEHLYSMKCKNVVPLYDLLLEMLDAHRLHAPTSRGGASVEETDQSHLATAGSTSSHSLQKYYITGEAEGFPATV
Chain of Androgen receptor (Homo sapiens) (P10275 whole entry, looked up): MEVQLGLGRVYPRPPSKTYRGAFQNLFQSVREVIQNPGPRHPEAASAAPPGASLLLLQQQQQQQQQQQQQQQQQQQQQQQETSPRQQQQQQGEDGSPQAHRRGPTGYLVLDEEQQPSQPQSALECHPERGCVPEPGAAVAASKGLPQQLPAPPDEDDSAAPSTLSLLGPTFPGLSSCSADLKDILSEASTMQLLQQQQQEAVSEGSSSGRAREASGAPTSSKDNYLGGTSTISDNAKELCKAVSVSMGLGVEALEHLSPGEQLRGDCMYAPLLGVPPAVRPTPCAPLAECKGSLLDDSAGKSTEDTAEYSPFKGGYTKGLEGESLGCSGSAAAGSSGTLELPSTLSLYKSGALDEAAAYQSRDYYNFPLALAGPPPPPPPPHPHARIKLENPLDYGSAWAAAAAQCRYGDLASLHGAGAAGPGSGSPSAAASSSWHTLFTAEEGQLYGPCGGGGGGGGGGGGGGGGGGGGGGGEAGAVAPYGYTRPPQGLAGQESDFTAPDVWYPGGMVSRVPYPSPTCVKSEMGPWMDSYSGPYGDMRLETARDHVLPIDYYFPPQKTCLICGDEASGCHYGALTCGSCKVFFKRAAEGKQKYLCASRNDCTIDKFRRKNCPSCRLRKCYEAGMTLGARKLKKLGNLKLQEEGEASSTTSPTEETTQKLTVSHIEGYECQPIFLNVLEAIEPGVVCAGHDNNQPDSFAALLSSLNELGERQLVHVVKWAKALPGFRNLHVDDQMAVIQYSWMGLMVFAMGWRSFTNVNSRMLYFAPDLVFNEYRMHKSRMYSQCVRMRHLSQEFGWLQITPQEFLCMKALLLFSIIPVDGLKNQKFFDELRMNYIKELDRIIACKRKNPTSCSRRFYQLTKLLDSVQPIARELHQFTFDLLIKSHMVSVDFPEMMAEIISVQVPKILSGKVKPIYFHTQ

For `C/C(=C(\CCO)SS/C(CCO)=C(\C)N(C=O)Cc1cnc(C)nc1N)N(C=O)Cc1cnc(C)nc1N`, the Potency result in [1], in test [2], in [3], in [4], in test [5] and in test [7] was “inactive” throughout. In addition, the Potency entry in test [8], in [9], in test [10], in [11], in [12] and in [13] was “inactive” throughout. The Potency result in test [14], in test [15], in test [16] and in [18] was “inactive” in each case. Further, the outcome in test [6] and in test [17] was inactive.
Turning to `COc1cc(C)c(Cc2cnc(N)nc2N)cc1OC`, the Potency entry in test [1], in test [2], in [3], in [4], in test [5] and in test [7] was “inactive” throughout. In addition, the Potency result in test [8], in [9], in test [10], in [11], in test [12] and in test [13] was “inactive” each time. For the same molecule, the Potency entry in test [14], in test [15], in test [16] and in [19] was “inactive” throughout. The result in test [6] was inactive.
Consider `COC(=O)/C=C/C(C)=C\C=C\C(C)=C\C=C\C=C(C)\C=C\C=C(C)\C=C\C(=O)O`, for which the Potency result in [1], in [2], in [3], in test [4], in [5] and in [7] was “inactive” throughout. Besides, the Potency entry in [8], in [9], in [10], in [11], in [12] and in [13] was “inactive” in each case. Besides, the Potency entry in test [20] and in test [14] was “inactive” throughout. In addition, the molecule was called inactive in test [6] and in test [17]. For the same molecule, in test [16], the Potency was 24.3 µM (active).
For the molecule `O=C(C1CCCCC1)N1CC(=O)N2CCCc3ccccc3C2C1` (configuration not stated), the Potency result in test [1], in test [2], in test [3], in test [4], in test [5] and in [7] was “inactive” in each case. The Potency entry in test [8], in [9], in test [10], in test [11], in [12] and in [13] was “inactive” in each case. For the same molecule, the Potency result in test [20], in test [14], in test [16], in [19] and in [18] was “inactive” in each case. Also, the result in [6] and in test [17] was inactive.
As to `Cc1ccc(NC=O)c(C)c1`, the Potency entry in test [1], in test [2], in test [3], in test [4], in test [5] and in test [7] was “inactive” each time. In addition, the Potency entry in test [8], in test [9], in test [10], in test [11], in [12] and in test [13] was “inactive” throughout. In addition, the Potency entry in test [14], in test [16] and in test [19] was “inactive” each time. Moreover, the outcome in test [6] and in test [17] was inactive.
With `CC1(C)[C@@H]2CC[C@]3(C2)[C@@H]1C(=O)CCC3(C)C`, the Potency entry in [1], in [2], in [3], in test [4], in [5] and in [7] was “inactive” throughout. In addition, the Potency result in test [8], in [9], in [10], in test [11], in [12] and in [13] was “inactive” throughout. Also, the Potency result in [20], in test [14], in [16] and in test [18] was “inactive” throughout. The molecule was called inactive in test [6].
Turning to `Cc1c(Cl)cccc1Nc1ccccc1C(=O)O`, the Potency entry in test [1], in test [2], in [3], in [4], in test [5] and in test [7] was “inactive” in each case. Further, the Potency result in test [8], in test [9], in [10], in [11], in [12] and in test [13] was “inactive” throughout. Further, the Potency result in test [14], in [15], in test [16], in [19] and in test [18] was “inactive” each time. The molecule was classed as inactive in [6] and in test [17].
Take `Nc1ccc(F)cc1F`: the Potency entry in [1], in [2], in test [3], in [4], in [5] and in test [7] was “inactive” throughout. Besides, the Potency entry in test [8], in test [9], in test [10], in [11], in test [12] and in test [13] was “inactive” each time. Besides, the Potency result in test [20], in [14], in test [16] and in test [18] was “inactive” each time. Further, the molecule was called inactive in test [6] and in test [17].
